Reference: PubChem BioAssay
For part of these data: Potency and affinity values are given separately. Active and inactive are the calls of the source.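 How the source made its calls, unless noted: active means primary screen inhibitor hit that blocks the TRPC4 channel at some tested dose, yielding a dose curve; inactive means the rest.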

Key:
[1] = system: TRPC4 beta (transient receptor potential cation channel C4), mouse; test: activators of mouse TRPC4 channel, confirmation, cell-based, Fluo4 calcium, HEK293 TRPC4beta/mu-opioid, duplicates, 10 µM (AID 2426;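 active means fluorescence ratio normalized to control raised more than 50% in primary screen plus both repeat runs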;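 on activation: percent rise of integrated ratio over buffer wells lacking compound which define 0%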); details: Fluo4 calcium fluorescence, at 10 µM; active compounds read high
[2] = system: transient receptor potential cation channel C4 beta (TRPC4), mouse; test: activators of mouse TRPC4 channel, confirmation, cell-based, second round, Fluo4, HEK293 TRPC4beta/mu-opioid, 1 µM (AID 2461;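 active means primary screen active and over 50% activation in each of two duplicate runs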;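 on activation: 0% = wells without test compound as baseline of integrated fluorescence ratio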); details: Fluo4 calcium fluorescence, at 1 µM; active compounds read high
[3] = system: TRPC4 (transient receptor potential cation channel C4 beta), mouse; test: positive allosteric modulators of mouse TRPC4, confirmation, cell-based, second round, Fluo-4, HEK293 TRPC4beta/mu-opioid, 1 µM (AID 2554;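 active means primary screen hit whose fluorescence ratio, in both repeats, exceeds the weak agonist control mean by 3 SD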); details: DAMGO EC20, Fluo-4 calcium flux, at 1 µM; active compounds read high
[4] = system: TRPC4 beta (transient receptor potential cation channel C4), mouse; test: positive allosteric modulators of mouse TRPC4, confirmation, cell-based, Fluo-4, HEK293 TRPC4beta/mu-opioid (AID 2555;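 active means primary screen hit whose calcium fluorescence ratio, in both repeats, exceeds the weak agonist control mean by 3 SD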); details: DAMGO EC20, Fluo-4 calcium flux, at 10 µM; active compounds read high
[5] = target: Short transient receptor potential channel 4 (Mus musculus) (UniProt Q9QUQ5); test: inhibitors of mouse TRPC4 channel, confirmation, cell-based, Fluo4, HEK293 TRPC4beta/mu-opioid (AID 2636;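 active means calcium signal cut by more than 3 SD below the full-agonist control yet still positive, in both repeats and the earlier primary screen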); details: DAMGO, Fluo4 calcium flux, at 10 µM; active compounds read high
[6] = target: Short transient receptor potential channel 4 (Mus musculus) (UniProt Q9QUQ5); test: inhibitors of mouse TRPC4 channel, confirmation, cell-based, second round, Fluo4, HEK293 TRPC4beta/mu-opioid, 1 µM (AID 2637;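 active means calcium signal ratio cut to more than 3 SD under the fully stimulated control mean yet still positive, in both repeats and the primary screen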); details: Fluo4 calcium flux, DAMGO, at 1 µM; active compounds read high
[7] = target: Short transient receptor potential channel 4 (Mus musculus) (UniProt Q9QUQ5); test: TRPC4 positive allosteric modulators, dose response, cell-based, HEK293 TRPC4/mu-opioid, Fluo-4 calcium, EC20 DAMGO (AID 434941;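 active means earlier screen potentiator hit that boosts the TRPC4 ion channel at some dose, with a dose response; inactive means no potentiation, no dose response, or not a prior hit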;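 further: calcium entry triggered by an EC20 dose of DAMGO at the co-expressed mu-opioid receptor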)
[8] = target: Short transient receptor potential channel 4 (Mus musculus) (UniProt Q9QUQ5); test: mouse TRPC4 channel inhibitors, dose response, cell-based, HEK293 TRPC4/mu-opioid, Fluo-4 calcium (AID 434942)
[9] = target: Short transient receptor potential channel 6 (Mus musculus) (UniProt Q61143); test: inhibition of mouse TRPC6 channel, confirmation, selectivity assay for TRPC4 inhibitor project, cell-based, HEK293, membrane potential dye, duplicate (AID 434948;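 active means active in primary screen and both duplicates, each dropping signal beyond three positive-control SD with fluorescence still positive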); details: HEK293 TRPC6, membrane potential dye fluorescence, at 10 µM, stimulated with maximal-effect acetylcholine; active compounds read high
[10] = target: Short transient receptor potential channel 6 (Mus musculus) (UniProt Q61143); test: activation of mouse TRPC6 channel, confirmation, selectivity assay for TRPC4 activator project, cell-based, HEK293, membrane potential dye, duplicate (AID 434950;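 active means membrane potential signal rise above negative control mean plus 3 SD in both duplicates, also active in the earlier TRPC4 screen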;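 on activation: 0% = buffer only wells and 100% = acetylcholine maximal-effect wells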); details: HEK293 TRPC6, membrane potential fluorescence, at 10 µM; active compounds read high
[11] = target: Short transient receptor potential channel 6 (Mus musculus) (UniProt Q61143); test: TRPC6 potentiation by TRPC4 potentiator hits, confirmation, selectivity assay for TRPC4 potentiator project, HEK293 cells, membrane potential dye, duplicate (AID 434952;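 active means compound raising the membrane signal above positive-control mean plus 3 SD in both repeats, and a primary screen hit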); details: HEK293 TRPC6, membrane potential dye fluorescence, at 10 µM, maximal acetylcholine added after compound; active compounds read high
[12] = target: Short transient receptor potential channel 4 (Mus musculus) (UniProt Q9QUQ5); test: calcium flux activators in TRPC4/5HT1a cells, counter-screen for TRPC4 activator project, cell-based, second counter screen, HEK293 TRPC4/5HT1a, Fluo-4 (AID 434977;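 active means calcium signal rise above buffer-control mean plus 5 SD in both duplicates, and also a hit in the primary screen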;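 on activation: plate controls were assay buffer for no effect and maximal serotonin response for full effect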); details: Fluo-4 calcium flux, at 10 µM; active compounds read high
[13] = calcium flux inhibitors in TRPC4/5HT1a cells, confirmation, counter-screen for TRPC4 inhibitor project, cell-based, second counter screen, HEK293 TRPC4/5HT1a, Fluo-4 (AID 434978;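 active means primary screen active whose calcium signal fell more than 3 SD beyond the full-serotonin control mean in both duplicate plates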;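 on outcome: serotonin given first at submaximal then at maximal dose after compound preincubation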); details: Fluo-4 calcium flux, at 10 µM, serotonin added to trigger calcium flux; active compounds read high
[14] = system: TRPC4 (mouse), co-expressed with 5HT1a in HEK293; test: calcium flux potentiators in TRPC4/5HT1a cells, confirmation, counter-screen for TRPC4 potentiator project, cell-based, second counter screen, HEK293 TRPC4/5HT1a, Fluo-4 (AID 434979;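 active means signal rise over 3 SD above mean of control wells given weak agonist, in both repeats and first screen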); details: Fluo-4 calcium flux, at 10 µM, serotonin added at its EC20 dose; active compounds read high
[15] = calcium flux activation in mu-opioid HEK293 cells, confirmation, counter-screen for TRPC4 activator project, cell-based, HEK293 mu-opioid receptor line (AID 449723;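 active means hit in primary screen, with calcium signal over 5 SD above buffer well mean in both duplicates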;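 further: counter screen cells carry the mu-opioid receptor alone and lack TRPC4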); details: Fluo-4 calcium fluorescence, at 10 µM; active compounds read high
[16] = calcium flux enhancement in mu-opioid HEK293 cells, confirmation, counter-screen for TRPC4 allosteric potentiator project, cell-based, HEK293 mu-opioid receptor line (AID 449724;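 active means calcium signal rise more than 3 SD above the low-dose agonist control mean, in both duplicate plates and the primary screen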); details: Fluo-4 calcium flux, at 10 µM, compound added before EC20 DAMGO stimulus; active compounds read high

Short transient receptor potential channel 4 (Mus musculus), sequence (Q9QUQ5 whole entry, looked up): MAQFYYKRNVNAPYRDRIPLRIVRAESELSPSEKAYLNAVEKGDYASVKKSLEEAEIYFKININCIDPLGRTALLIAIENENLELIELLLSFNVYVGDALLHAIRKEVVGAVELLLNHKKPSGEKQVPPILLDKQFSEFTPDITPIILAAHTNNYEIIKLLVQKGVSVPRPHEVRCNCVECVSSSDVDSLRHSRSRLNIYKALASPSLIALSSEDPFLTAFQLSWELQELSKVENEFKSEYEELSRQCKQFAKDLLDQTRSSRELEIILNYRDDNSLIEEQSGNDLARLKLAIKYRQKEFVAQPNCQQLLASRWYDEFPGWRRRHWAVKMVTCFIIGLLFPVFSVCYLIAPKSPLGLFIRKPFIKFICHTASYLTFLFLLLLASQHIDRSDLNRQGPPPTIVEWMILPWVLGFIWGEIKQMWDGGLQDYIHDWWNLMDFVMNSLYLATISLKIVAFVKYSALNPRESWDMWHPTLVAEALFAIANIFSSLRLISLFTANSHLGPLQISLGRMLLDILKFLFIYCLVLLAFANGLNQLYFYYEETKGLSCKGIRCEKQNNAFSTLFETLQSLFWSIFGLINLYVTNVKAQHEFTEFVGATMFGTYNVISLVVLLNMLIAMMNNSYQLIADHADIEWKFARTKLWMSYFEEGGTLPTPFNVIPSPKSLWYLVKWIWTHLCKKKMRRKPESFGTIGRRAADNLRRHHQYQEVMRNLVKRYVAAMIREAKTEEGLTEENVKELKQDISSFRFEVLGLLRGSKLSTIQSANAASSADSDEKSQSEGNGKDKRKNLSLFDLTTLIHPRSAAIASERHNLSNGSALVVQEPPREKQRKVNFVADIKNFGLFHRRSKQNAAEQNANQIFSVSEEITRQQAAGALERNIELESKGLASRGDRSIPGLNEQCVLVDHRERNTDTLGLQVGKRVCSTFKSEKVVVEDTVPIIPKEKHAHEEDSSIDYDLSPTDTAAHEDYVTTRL
Short transient receptor potential channel 6 (Mus musculus), sequence (Q61143 whole entry, looked up): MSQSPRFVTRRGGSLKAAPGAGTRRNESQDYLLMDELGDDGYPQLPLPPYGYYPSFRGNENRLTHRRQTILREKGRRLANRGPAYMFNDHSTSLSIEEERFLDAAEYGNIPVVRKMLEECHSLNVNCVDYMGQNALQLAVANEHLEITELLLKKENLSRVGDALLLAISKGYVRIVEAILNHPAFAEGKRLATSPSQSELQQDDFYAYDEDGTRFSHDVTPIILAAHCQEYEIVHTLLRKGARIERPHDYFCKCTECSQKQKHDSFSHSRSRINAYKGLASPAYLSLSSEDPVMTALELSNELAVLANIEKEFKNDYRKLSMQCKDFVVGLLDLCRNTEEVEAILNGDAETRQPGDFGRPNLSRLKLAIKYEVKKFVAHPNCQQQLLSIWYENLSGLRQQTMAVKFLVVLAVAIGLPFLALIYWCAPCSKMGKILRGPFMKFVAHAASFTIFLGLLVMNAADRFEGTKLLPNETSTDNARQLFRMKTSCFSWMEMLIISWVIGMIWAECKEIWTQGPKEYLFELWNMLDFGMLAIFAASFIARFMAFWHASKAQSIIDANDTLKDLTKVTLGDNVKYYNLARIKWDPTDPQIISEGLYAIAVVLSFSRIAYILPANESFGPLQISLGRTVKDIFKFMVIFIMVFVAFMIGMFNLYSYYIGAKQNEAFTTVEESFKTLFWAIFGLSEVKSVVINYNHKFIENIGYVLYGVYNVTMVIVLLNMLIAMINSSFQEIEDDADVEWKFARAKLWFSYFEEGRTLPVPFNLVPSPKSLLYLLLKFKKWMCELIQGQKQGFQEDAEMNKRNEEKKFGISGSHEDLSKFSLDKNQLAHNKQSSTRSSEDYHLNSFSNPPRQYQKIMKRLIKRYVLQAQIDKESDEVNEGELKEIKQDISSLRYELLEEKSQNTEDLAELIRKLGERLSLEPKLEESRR

C=CCn1c(CCNC(=O)C(C)(C)C)nc2ccccc21
inactive: outcome [2] | outcome [3] | outcome [4] | outcome [5] | outcome [6] | outcome [7] | outcome [8] | outcome [9] | outcome [11] | outcome [13] | outcome [14] | outcome [15] | outcome [16]
active: activation [1] 151% | activation [10] 37% | activation [12] 30.7%

Cc1ccc(C)c(-n2cc(CNCCc3cnccn3)c(-c3ccccc3)n2)c1
active: activation [1] 152% | activation [2] 54% | activation [10] 40%
inactive: outcome [3] | outcome [4] | outcome [5] | outcome [6] | outcome [7] | outcome [8] | outcome [9] | outcome [11] | outcome [12] | outcome [13] | outcome [14] | outcome [15] | outcome [16]

O=C(NNC(=S)NC(=O)C12CC3CC(CC(C3)C1)C2)c1ccncc1
active: activation [1] 192% | activation [12] 126% | activation [15] 44.2%
inactive: outcome [2] | outcome [3] | outcome [4] | outcome [5] | outcome [6] | outcome [7] | outcome [8] | outcome [9] | outcome [10] | outcome [11] | outcome [13] | outcome [14] | outcome [16]

CCOc1ccc2ncc(C(=O)c3ccc(OC)cc3)c(N3CCN(CC)CC3)c2c1
active: activation [1] 196%
inactive: outcome [2] | outcome [3] | outcome [4] | outcome [5] | outcome [6] | outcome [7] | outcome [8] | outcome [9] | outcome [10] | outcome [11] | outcome [12] | outcome [13] | outcome [14] | outcome [15] | outcome [16]

NCCCn1c(C(=O)c2cc(Cl)c(N)c(Cl)c2)c2ccccc2[n+]1[O-]
active: activation [1] 179% | activation [2] 103% | inhibition [5] 83% | activation [12] 67.1% | inhibition [13] 14%
inactive: outcome [3] | outcome [4] | outcome [6] | outcome [7] | outcome [8] | outcome [9] | outcome [10] | outcome [11] | outcome [14] | outcome [15] | outcome [16]

CC(C)c1ccc(NC(=S)N(C)CCc2ccccn2)cc1
inactive: outcome [1] | outcome [2] | outcome [3] | outcome [4] | outcome [5] | outcome [6] | outcome [7] | outcome [8] | outcome [9] | outcome [10] | outcome [11] | outcome [13] | outcome [14] | outcome [15] | outcome [16]
active: activation [12] 25.6%

CCn1c(=O)cc(OCC(=O)NCCCN2CC(C)CC(C)C2)c2ccccc21 (stereo not given)
active: activation [1] 80% | activation [2] 73% | activation [12] 17.3%
inactive: outcome [3] | outcome [4] | outcome [5] | outcome [6] | outcome [7] | outcome [8] | outcome [9] | outcome [10] | outcome [11] | outcome [13] | outcome [14] | outcome [15] | outcome [16]

COc1ccc(C(CNC(=O)c2ccc(S(=O)(=O)N(C)C)cc2)N(C)C)cc1 (stereo not given)
inactive: outcome [3] | outcome [4] | outcome [5] | outcome [6] | outcome [7] | outcome [8] | outcome [9] | outcome [11] | outcome [12] | outcome [13] | outcome [14] | outcome [15] | outcome [16]
active: activation [1] 296% | activation [2] 179% | activation [10] 29%

O=S(=O)(c1ccc(Cl)cc1)N1CCN2CCCC2C1 (stereo not given)
active: activation [1] 103% | activation [10] 27% | activation [12] 18.1% | potentiation [14] 25.7%
inactive: outcome [2] | outcome [3] | outcome [4] | outcome [5] | outcome [6] | outcome [7] | outcome [8] | outcome [9] | outcome [11] | outcome [13] | outcome [15] | outcome [16]

CCN1CCN(c2ccc(S(=O)(=O)N3CCCCC3)cc2NC(=O)c2cccc(C)c2[N+](=O)[O-])CC1
inactive: outcome [2] | outcome [3] | outcome [4] | outcome [5] | outcome [6] | outcome [7] | outcome [8] | outcome [9] | outcome [10] | outcome [11] | outcome [13] | outcome [14] | outcome [15] | outcome [16]
active: activation [1] 143% | activation [12] 40.7%

COc1ccc(-c2nn(-c3ccccc3)cc2CNCc2cccnc2)c(F)c1
active: activation [1] 224%
inactive: outcome [2] | outcome [3] | outcome [4] | outcome [5] | outcome [6] | outcome [7] | outcome [8] | outcome [9] | outcome [10] | outcome [11] | outcome [12] | outcome [13] | outcome [14] | outcome [15] | outcome [16]

CN(C)CCCN(C(=O)c1ccc(S(=O)(=O)N2CCCc3ccccc32)cc1)c1nc2ccc(F)cc2s1
active: activation [1] 134% | activation [15] 14.7%
inactive: outcome [2] | outcome [3] | outcome [4] | outcome [5] | outcome [6] | outcome [7] | outcome [8] | outcome [9] | outcome [10] | outcome [11] | outcome [12] | outcome [13] | outcome [14] | outcome [16]

O=C(CCc1ccccc1)NNC(=S)NC(=O)c1ccc(Cl)cc1
inactive: outcome [2] | outcome [3] | outcome [4] | outcome [5] | outcome [6] | outcome [7] | outcome [8] | outcome [9] | outcome [11] | outcome [13] | outcome [14] | outcome [16]
active: activation [1] 170% | activation [10] 30% | activation [12] 66.8% | activation [15] 28.6%

COc1ccc(-c2cc(C(=O)NCC(c3ccccc3)N(C)C)c3ccccc3n2)cc1OC (stereo not given)
inactive: outcome [2] | outcome [3] | outcome [4] | outcome [5] | outcome [6] | outcome [7] | outcome [8] | outcome [9] | outcome [10] | outcome [11] | outcome [12] | outcome [13] | outcome [14] | outcome [15] | outcome [16]
active: activation [1] 98%

CCN1CCN(c2ccc(S(=O)(=O)N3CCCCC3)cc2NC(=O)COc2ccccc2)CC1
inactive: outcome [2] | outcome [3] | outcome [4] | outcome [5] | outcome [6] | outcome [7] | outcome [8] | outcome [9] | outcome [10] | outcome [11] | outcome [13] | outcome [14] | outcome [15] | outcome [16]
active: activation [1] 157% | activation [12] 16.8%
